Measured values: PubChem BioAssay AID493151 (Sanford-Burnham Center for Chemical Genomics, 2011)
The campaign covered roughly 1,400 compounds. About 860 (61%) were called active. The set was probably picked from earlier hits. This is one part of a sample in which actives are shown more often than they occur.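 Rule for the calls: active = inhibition reaching a set limit, 80% of the first screen's cutoff, at 20 µM in any replicate; inactive = the rest.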

Biological target: DNA dC->dU-editing enzyme APOBEC-3A (Homo sapiens) (UniProt P31941)
Assay: APOBEC3A deaminase inhibitors, retest, confirmation, selectivity assay for APOBEC3G inhibitor project, biochemical, single concentration, fluorescence readout (AID 493151);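 note: plate controls were DMSO wells with A3A for no effect and wells lacking A3A enzyme for full effect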
Conditions: recombinant A3A, ssDNA deaminase UDG fluorescence assay; at 20 µM; stronger effect = higher value

DNA dC->dU-editing enzyme APOBEC-3A (Homo sapiens), sequence (P31941 whole entry, looked up): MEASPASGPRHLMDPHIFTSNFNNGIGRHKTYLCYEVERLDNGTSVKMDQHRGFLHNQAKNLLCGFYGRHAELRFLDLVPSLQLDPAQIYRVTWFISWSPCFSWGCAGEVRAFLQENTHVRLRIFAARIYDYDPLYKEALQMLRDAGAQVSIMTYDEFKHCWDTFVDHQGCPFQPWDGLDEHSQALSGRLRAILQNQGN

Row | Compound | inhibition
1 | CCN(CC)CCOC(=O)c1cc2cc(COC)ccc2o1 | 80.1% (active)
2 | O=C(O)CCn1cc(C=C2C(=O)NC(=S)NC2=O)c(-c2cccc(Br)c2)n1 | 52.3% (active)
